POLH inh – qHTS for Inhibitors of Polymerase Eta | recombinant Pol eta, fluorescent DNA replication assay | Potency, µM (doses to about 114 µM), inactives show at the highest dose activity change, negative = inhibition, actives largely listed as inhibitors | 390,000 tested, 1.2% active | AID 588591, 2011; further: potency means the concentration at half of the fitted maximal effect; on the % scale 0 is the no-effect control and ±100 the full control effect
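Pol eta at 10 nM preincubated with compounds 15 min at room temperature; reaction started with fluorescent substrate (50 nM final) and read kinetically at 0 and 10 min.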
Pol iota inh – qHTS for Inhibitors of Polymerase Iota; DNA polymerase iota (Homo sapiens), Q9UNA4; Pol iota fluorescent replication assay, 10 min; Potency, µM (doses to about 115 µM), inactives show at the top dose activity, negative = inhibition, actives largely listed as inhibitors; 390,000 tested, 1% active; further: potency means the concentration at half of the fitted maximal effect
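Fluorescent replication assay read twice, at 0 min and 10 min after adding 50 nM (final) substrate. Enzyme (10 nM) and compounds were first incubated 15 min at room temperature; enzyme-free buffer wells were negative controls.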
WRN inhibitor – qHTS for Inhibitors of WRN Helicase. Bifunctional 3'-5' exonuclease/ATP-dependent helicase WRN (Homo sapiens), Q14191. Potency, µM (titrated, usually from 114 µM), inactives show at the top dose activity change, negative = inhibition, hits mostly inhibitors. 360,000 tested, 0.46% active. WRN helicase unwinding, fluorescent forked duplex, kinetic; further: potency means the concentration at half of the fitted maximal effect; on the % scale 0 is the no-effect control and ±100 the full control effect; nearly all actives have a fitted effect of over 55% in size
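WRN at 20 nM final preincubated with compound 15 min at room temperature; reaction started with 100 nM fluorophore/quencher forked duplex oligonucleotide and 2 mM ATP final. Unwinding followed kinetically by red fluorescence (ex 525, em 598 nm).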
POLB inh – qHTS Assay for Inhibitors of DNA Polymerase Beta; P06746; Pol beta primer extension/strand displacement, fluorescence kinetic; Potency, µM (series often up to 114 µM), for the others: at the top dose activity change, negative = inhibition, most hits filed as inhibitors; 340,000 tested, 1.3% active; AID 485314, 2010; further: potency means the concentration at half of the fitted maximal effect; on the % scale 0 is the no-effect control and ±100 the full control effect
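Pol beta (10 nM) and compounds were preincubated 15 min at room temperature, then 50 nM substrate (final) started primer extension/strand displacement. Reads were taken at 0 and 10 min; concentration-response data were fitted to a four-parameter Hill equation.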
PI5P4Ka inh – qHTS for Inhibitors of phosphatidylinositol 5-phosphate 4-kinase (PI5P4K); max response, %; Phosphatidylinositol 5-phosphate 4-kinase type-2 alpha (Homo sapiens), P48426; 330,000 tested, 1.2% active; PI5P4Kalpha enzyme, ADP-Glo luminescence, 60 min; hits give low values; active means max response of -50% or lower; inconclusive means between -30% and -50%; inactive means -30% or higher; further: value at the top dose of about 77 µM; on the % scale 0 is the no-effect control and ±100 the full control effect
Target sequence (P48426 whole entry, looked up): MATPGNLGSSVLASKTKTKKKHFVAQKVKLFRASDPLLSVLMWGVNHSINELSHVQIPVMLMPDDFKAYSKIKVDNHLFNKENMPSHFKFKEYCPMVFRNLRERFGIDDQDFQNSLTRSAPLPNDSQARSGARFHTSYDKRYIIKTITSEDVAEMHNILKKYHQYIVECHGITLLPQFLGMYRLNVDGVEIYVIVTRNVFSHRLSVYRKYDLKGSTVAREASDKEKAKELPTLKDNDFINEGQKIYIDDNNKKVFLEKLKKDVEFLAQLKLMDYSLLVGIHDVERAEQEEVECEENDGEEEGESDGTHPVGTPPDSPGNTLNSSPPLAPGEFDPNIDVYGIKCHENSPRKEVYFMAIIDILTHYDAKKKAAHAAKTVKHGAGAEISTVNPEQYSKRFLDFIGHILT
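Luminescence from ADP-Glo served as readout of PI5P4Kalpha activity in a qHTS format. Reaction: enzyme, substrate, compound, ATP at 5 microM final, 60 min at RT.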
POLK inh – qHTS for Inhibitors of Polymerase Kappa; 400,000 tested, 0.53% active; DNA polymerase kappa (Homo sapiens), Q9UBT6; Potency, µM (top dose mostly 107 µM), inactives show at the highest dose activity, negative = inhibition, usual class: inhibitors; purified Pol kappa, fluorescent DNA synthesis assay, 10 min; AID 588579, 2011; further: potency means the concentration at half of the fitted maximal effect; on the % scale 0 is the no-effect control and ±100 the full control effect
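Kinetic fluorescence screen: compound preincubated 15 min RT with 10 nM enzyme; 50 nM substrate (final) initiates; reads at 0/10 min.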
* = called active by the depositor; ? = inconclusive; nt = not tested or not shown; [ ] = remark or other dose. Most compounds without a hit are left out; they make up all but 2.8% or so of the library. Unless noted, the call rests on the fitted dose curve; in most records, active means well fitted curve in the direction sought with a large enough effect; inconclusive means small, poorly fitted or top-dose-only effect, or another doubt; inactive means no such curve, though single readings can be large; an effect the other way counts as inactive or inconclusive.

SMILES	POLH inh	Pol iota inh	WRN inhibitor	POLB inh	PI5P4Ka inh	POLK inh
O=C1c2c(O)cc(O)cc2O[C@H](c2ccc(O)cc2)[C@H]1O	-12%	-15%	2%	nt	-17	8%
COc1ccc(CNc2ncnc3ccc(-c4ccccc4C#N)cc23)c(OC)c1	nt	nt	nt	nt	nt	40µM*
COC1=C(OC)C(=O)c2ccccc2C1=O	?	22µM*	nt	28µM*	nt	-5%[60.1 µM]
COc1ccccc1-c1c(-c2ccc(OCC(=O)NN)cc2O)n[nH]c1C(F)(F)F	-18%	10%	4%	22%	0	-3%
COc1ccc(/C=C/C(=O)OCc2cc(=O)n3c(n2)sc2ccccc23)cc1	-2%	71%	-8%	?	-18	-11%
O=c1[nH]c(/C=C/c2cccnc2)c([N+](=O)[O-])c(=O)[nH]1	?	-21%	-3%[57.1 µM]	-11%	-65*	3%
O=C(N/N=C/c1cccc([N+](=O)[O-])c1)c1cc(-c2ccc3c(c2)OCO3)n[nH]1	18µM*	?	-13%[11.6 µM]	-23%	-21	?
C=CCOC(=O)C1=C(C)NC(SC)=C(C#N)C1c1ccc(OCC)cc1 (centres undefined)	?	-8%	-10%	-4%	14	-13%
O=C(CCCCCNC(=O)c1ccccc1Br)N=Nc1c(O)[nH]c2ccccc12	-7%	79µM*	-18%[57.1 µM]	2%	-7	-17%
CCOC(=O)c1cc2c(=O)n3ccccc3nc2n(Cc2ccco2)c1=NC(=O)c1ccccc1Br	?	14µM*	nt	?	nt	89µM*
COc1ccccc1NS(=O)(=O)c1cccc(C(=O)N/N=C/c2ccc(NC(C)=O)cc2)c1	-15%	50µM*	-10%	?	10	-26%
COCc1c(CCl)cnc(C)c1O	-16%	29%	-2%	7%	-1	-3%
CCCCC#Cc1ccccc1CC(=O)Nc1ccccc1	-7%	?	-9%	20%	8	-6%
O=S1(=O)CCOC[C@H](c2ccccc2)N1Cc1ccc(Cl)c(Cl)c1	nt	41%	nt	nt	nt	-15%
CCN(Cc1nc(-c2ccc(OC)cc2)oc1C)S(=O)(=O)c1ccc(C)cc1	-17%	36%	nt	2%	nt	-8%[60.1 µM]
O=C(COC(=O)c1ccco1)Nc1nc2ccc([N+](=O)[O-])cc2s1	-8%	-11%	-7%	?	-54*	-17%
O=C(Nc1nnc(SCc2ccc(F)cc2)s1)c1ccc2ncsc2c1	-6%	3.2µM*	-4%[11.6 µM]	3%	?	1%
COc1cc(/C=N/Nc2nc3ccccc3s2)cc([N+](=O)[O-])c1O	56µM*	-8%	?	22µM*	-51*	-6%
O=C(O)c1ccc2c(c1)C(=O)N(CCCCCCCN1C(=O)c3ccc(C(=O)O)cc3C1=O)C2=O	-17%	33%	-9%[57.1 µM]	0%	-78*	-7%
CC1CCN(c2ccc(NC(=O)c3ccc([N+](=O)[O-])o3)cc2)CC1	-9%	-9%	4%	nt	9	1%
CC(=O)N1CCC(N(Cc2ccco2)C(=O)Nc2cccc(C)c2)CC1	-2%	-7%	nt	3%	nt	-9%
C/C=C\C=C/C(=O)Nc1cccc(C2=NOC3(C2)C[C@@H](C(N)=O)N(C(=O)/C=C/CC)C3)c1 (some centres undefined)	22µM*	28µM*	?	5%	-65*	?
C/C=C\C=C\C(=O)N1CC2(CC(c3cccc(NC(=O)CC(c4ccccc4)c4ccccc4)c3)=NO2)C[C@H]1C(N)=O (some centres undefined)	?	?	-10%	-5%	-71*	-22%
COc1cc2c[n+](C)c3c4ccccc4ccc3c2cc1OC	?	?	-22%	nt	-10	32µM*
CCC1CN(C(=O)N2CCC(C(=O)NCCc3ccc(Cl)cc3)CC2)c2ccccc2O1 (centres undefined)	-17%	13%	nt	2%	nt	-16%
O=C(/C=C/c1ccco1)NCc1ccco1	?	?	-14%	10µM*	-8	-35%
CC(=O)Nc1cccc(NC(=O)CSc2ncc(-c3ccccc3)[nH]2)c1	6%	?	-8%	14µM*	1	-25%
CC(=O)Nc1ccc(NC2=C/C(=N/S(=O)(=O)c3cccs3)c3ccccc3C2=O)cc1	?	14µM*	-9%	?	1	-11%

Compound activity as filed in PubChem BioAssay.
